The list is not random: actives were taken first. Their share in the collection is about 3.8%.
HSF1 activator = increases HSF-1 driven luciferase reporter signal; NIH3T3-HGL HSF-1 luciferase reporter, MG132, 8 h; 100% = twice DMSO control signal; activation, % at 9 µM; 300,000 tested, 1.7% active; AID 504408;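 active means mean replicate activation of at least 50% with a set share of replicates each reaching 50%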;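 further: 0% = median of the neutral control wells and 100% = twice that signal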
Hsp70 act = transcriptional activators of Hsp70; HeLa Hsp70 promoter luciferase reporter, luminescence; scaled: vehicle 0, proteasome-inhibitor control 100%; activation, % at 10 µM; 200,000 tested, 0.04% active;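 active means activation above the mean across all tested compounds plus 3 SD, cutoff set per campaign, cut at about 5.5% in these data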;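 further: 100% = MG132 at 30 µM as the positive control and 0% = DMSO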
NALP1 inh = blocks the NALP1 inflammasome reconstituted in yeast | inhibition, % at 10 µM | 280,000 tested, 0.61% active | S. cerevisiae NALP1/ASC/caspase-1 growth, X-gal OD620, 72 h; in the data active means inhibition mostly above about 24%, no sharp cut-off; inactive means mostly below about 32%
HSF1 inh = HSF1 inhibition; AID 2098; 300,000 tested, 0.77% active; activity change, negative = inhibition, % at 7.5 µM (by protocol); NIH3T3-HGL HSE-luciferase, MG132-induced, luminescence 8 h; active compounds read low;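 active means more than half of replicate wells show activity change below -50%, luminescence cut by over half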;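 further: luciferase reports HSF-1 transcriptional activity via heat shock element; 0% = median of DMSO wells and -100% = zero luminescence signal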
p-CIP stab down = lowers stability of the mouse p/CIP coactivator protein; Q05BA5; F442A p/CIP-EGFP cells, EGFP fluorescence, 16 h; decrease of EGFP signal, % at 10 µM; 290,000 tested, 0.01% active; AID 1984;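 active means EGFP signal decrease of at least 30% at 10 µM or well 3 SD below plate mean, unless failing retest; inactive means the rest, including hits failing retest or dose response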
Target sequence (Q05BA5 1-1403): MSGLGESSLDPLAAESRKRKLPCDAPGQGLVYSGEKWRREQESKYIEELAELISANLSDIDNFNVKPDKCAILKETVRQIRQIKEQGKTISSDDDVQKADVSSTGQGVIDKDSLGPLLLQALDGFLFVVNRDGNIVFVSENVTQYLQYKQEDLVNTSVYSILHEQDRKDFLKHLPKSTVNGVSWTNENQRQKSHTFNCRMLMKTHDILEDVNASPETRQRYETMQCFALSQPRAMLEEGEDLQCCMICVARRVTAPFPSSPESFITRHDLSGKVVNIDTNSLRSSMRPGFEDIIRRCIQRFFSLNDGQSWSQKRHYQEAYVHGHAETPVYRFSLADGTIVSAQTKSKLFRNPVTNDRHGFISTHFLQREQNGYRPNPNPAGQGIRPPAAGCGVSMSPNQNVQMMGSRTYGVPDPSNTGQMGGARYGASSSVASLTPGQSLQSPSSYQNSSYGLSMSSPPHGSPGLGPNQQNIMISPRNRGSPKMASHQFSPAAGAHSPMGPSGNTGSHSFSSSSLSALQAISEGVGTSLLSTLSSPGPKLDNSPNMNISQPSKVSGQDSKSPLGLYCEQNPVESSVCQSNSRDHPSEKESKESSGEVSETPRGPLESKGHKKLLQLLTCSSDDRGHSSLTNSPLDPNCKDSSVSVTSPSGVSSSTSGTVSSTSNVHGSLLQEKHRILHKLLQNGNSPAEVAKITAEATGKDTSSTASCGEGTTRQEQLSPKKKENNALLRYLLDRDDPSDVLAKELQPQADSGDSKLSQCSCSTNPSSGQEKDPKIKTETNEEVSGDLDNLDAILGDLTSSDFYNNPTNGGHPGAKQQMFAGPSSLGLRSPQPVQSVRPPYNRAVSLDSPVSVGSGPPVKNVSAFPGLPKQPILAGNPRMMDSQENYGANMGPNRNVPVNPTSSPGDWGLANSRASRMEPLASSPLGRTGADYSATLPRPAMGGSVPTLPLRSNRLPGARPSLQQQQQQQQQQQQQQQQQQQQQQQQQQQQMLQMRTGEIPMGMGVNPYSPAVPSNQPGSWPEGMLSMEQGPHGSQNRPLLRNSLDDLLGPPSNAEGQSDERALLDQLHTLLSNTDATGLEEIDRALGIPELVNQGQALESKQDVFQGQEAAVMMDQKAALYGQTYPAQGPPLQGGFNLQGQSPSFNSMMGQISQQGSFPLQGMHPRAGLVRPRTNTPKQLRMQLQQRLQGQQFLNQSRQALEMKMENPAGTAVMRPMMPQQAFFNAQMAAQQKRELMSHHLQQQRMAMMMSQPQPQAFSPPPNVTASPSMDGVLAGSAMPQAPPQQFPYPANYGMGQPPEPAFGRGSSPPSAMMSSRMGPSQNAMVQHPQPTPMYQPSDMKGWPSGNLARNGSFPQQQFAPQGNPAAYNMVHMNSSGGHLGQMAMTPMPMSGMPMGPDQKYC
HSP90 refold inh = HSP90 refolding inhibition in rabbit reticulocyte lysate. luciferase refolding luminescence, 3 h. inhibition, % at 5.6 µM. 290,000 tested, 0.91% active. AID 1789;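 active means inhibition above the screen-wide mean plus 3 SD, computed separately per campaign, cut at about 16% in these data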;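 further: 0% = DMSO wells and 100% = 60 µM geldanamycin wells; inhibitors lower the luminescence because luciferase stays unfolded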
The depositor's hits bear a star.

For COc1cc(NC(=O)c2c(OC)cccc2OC)ccc1NC(=O)c1cc2ccccc2o1 the results were HSF1 activator 52.1*, NALP1 inh 15.7, HSF1 inh 34.8, p-CIP stab down -0.4 and HSP90 refold inh -5.1.
O=C(O)c1cccc(NC(=S)N/N=C/c2cccc(O)c2)c1 was read as HSF1 activator -41.2, Hsp70 act -0.6, NALP1 inh -44.9, HSF1 inh inconclusive, p-CIP stab down 8.5 and HSP90 refold inh 12.0.
Cc1cccc(NC(=O)COC(=O)Cc2cccs2)c1C was read as HSF1 activator 0.9 and HSF1 inh -3.4.
`CC(=O)O[C@H]1CC[C@H]2[C@@H]3CCc4cc(O)ccc4[C@H]3CC[C@]12C` gave HSF1 activator -57.8, Hsp70 act -0.4, NALP1 inh 21.8, HSF1 inh -47.2, p-CIP stab down -2.0 and HSP90 refold inh 0.9.
Screening CC(SC1=NCCN1S(=O)(=O)c1ccccc1)c1ccccc1 (configuration not stated) returned HSF1 activator 3.0, NALP1 inh 3.6, HSF1 inh 0.0, p-CIP stab down -9.8 and HSP90 refold inh 1.1.
CCC1Sc2ccc(S(=O)(=O)Nc3ccc(OC)cc3)cc2NC1=O (configuration not stated) was read as HSF1 activator -66.3, NALP1 inh 16.3, HSF1 inh -56.3*, p-CIP stab down 0.0 and HSP90 refold inh 3.9.
Screening CCC(C)[C@H](Nc1nc(-c2ccccc2)nc2c1oc1ccccc12)C(=O)O (some centres not stated) returned HSF1 activator -25.6, Hsp70 act -0.1, NALP1 inh -23.9, HSF1 inh -3.0, p-CIP stab down 7.5 and HSP90 refold inh -3.7.
COc1ccc(-c2noc3c2-c2nc(-c4ccc(Cl)cc4)sc2CC3)cc1 was read as HSF1 activator -2.9, NALP1 inh 17.4, HSF1 inh 0.8, p-CIP stab down -3.7 and HSP90 refold inh -0.3.
Screening COc1ccc(NCc2nnc(SCC(=O)Nc3cccc(C)c3)o2)cc1 returned HSF1 activator -60.8, Hsp70 act 0.1, NALP1 inh -10.4, HSF1 inh -54.2*, p-CIP stab down 1.7 and HSP90 refold inh -4.0.
For CN(C)S(=O)(=O)c1cc(C(=O)NCc2ccccc2)c(Cl)cc1Cl the results were HSF1 activator 8.6, Hsp70 act 0.1, NALP1 inh -24.1, HSF1 inh 0.2, p-CIP stab down -16.0 and HSP90 refold inh 0.0.
Screening O=C(C1CCCN(S(=O)(=O)c2ccc(Cl)cc2)C1)N(Cc1cccs1)C1CC1 (configuration not stated) returned HSF1 activator -72.6, Hsp70 act -0.2, NALP1 inh 13.1, HSF1 inh -65.3*, p-CIP stab down 5.1 and HSP90 refold inh 0.3.
`CC(=O)N1CCN(c2ccc(C(N)=O)cc2[N+](=O)[O-])CC1` gave HSF1 activator 6.7, Hsp70 act -0.4, NALP1 inh 31.8*, HSF1 inh -4.9, p-CIP stab down -1.7 and HSP90 refold inh 3.6.
Screening CCCCN(C(=O)c1c(CC)noc1C)c1c(N)n(CCC)c(=O)[nH]c1=O returned HSF1 activator -8.2 and HSF1 inh -1.8.
For COc1cc2c(=O)n(CCCC(=O)NCC3CCCO3)c(=O)n(CC(=O)c3ccc(F)cc3)c2cc1OC (configuration not stated) the results were HSF1 activator -1.0, Hsp70 act -0.3, NALP1 inh -2.7, HSF1 inh -6.3, p-CIP stab down 7.3 and HSP90 refold inh 1.5.
Screening O=C(NCc1cccs1)c1ccc([N+](=O)[O-])cc1Cl returned HSF1 activator -72.7, Hsp70 act -0.5, NALP1 inh 26.9, HSF1 inh -69.5*, p-CIP stab down 6.2 and HSP90 refold inh 3.8.
`CSc1nc2nccc(/C=C\c3ccccc3)n2n1` gave HSF1 activator 56.5*, Hsp70 act 1.5, NALP1 inh -2.3, HSF1 inh 35.6, p-CIP stab down -7.7 and HSP90 refold inh -6.2.
`O=C(COC(=O)c1cccnc1Cl)c1ccc2c(c1)OCCO2` gave HSF1 activator 18.6, Hsp70 act 0.0, NALP1 inh 18.6, HSF1 inh 5.2, p-CIP stab down 6.2 and HSP90 refold inh 5.9.
`Cc1nn(C)c(Oc2ccccc2)c1CCNS(=O)(=O)c1ccc(Cl)cc1` gave HSF1 activator 55.2*, Hsp70 act -0.1, NALP1 inh 38.9, HSF1 inh 8.7, p-CIP stab down -0.7 and HSP90 refold inh 0.2.
CCOC(=O)Cn1cnc2c(cnn2-c2ccccc2)c1=O was read as HSF1 activator -4.6, NALP1 inh 10.3, HSF1 inh 4.5, p-CIP stab down 3.2 and HSP90 refold inh -2.1.
Screening CCCc1cc(C(=O)N/N=C/c2cccn2C)cs1 returned HSF1 activator 3.0, NALP1 inh 2.6, HSF1 inh 19.1, p-CIP stab down -11.5 and HSP90 refold inh -1.7.
`CCOC(CNC(=O)C(=O)Nc1cc2c3c(c1)CCN3C(=O)CC2)OCC` gave HSF1 activator -18.2, NALP1 inh 15.9, HSF1 inh -2.0, p-CIP stab down 2.6 and HSP90 refold inh 3.6.
For COc1ccccc1OCCSc1nc(N)cc(N)n1 the results were HSF1 activator 20.7, Hsp70 act -0.2, NALP1 inh 6.5, HSF1 inh 9.7, p-CIP stab down 6.1 and HSP90 refold inh 4.1.
CC1Cc2ccccc2N1C(=O)Cn1cnc2ccccc21 (configuration not stated) was read as HSF1 activator -8.2, Hsp70 act -0.3, NALP1 inh -7.9, HSF1 inh 0.0, p-CIP stab down -8.2 and HSP90 refold inh 2.3.
Screening c1ccc2c(c1)CC1(CCCCC1)n1nnnc1-2 returned HSF1 activator -66.4, Hsp70 act -0.4, NALP1 inh -1.1, HSF1 inh -59.2*, p-CIP stab down -9.9 and HSP90 refold inh -1.2.
CSc1ncccc1C(=O)NCCc1ccc(S(N)(=O)=O)cc1 was read as HSF1 activator 5.2, NALP1 inh 4.1, HSF1 inh -0.3, p-CIP stab down -3.3 and HSP90 refold inh -3.7.
For COc1ccc(Cl)cc1NC(=O)C1CCCN(S(C)(=O)=O)C1 (configuration not stated) the results were HSF1 activator 5.5, NALP1 inh 6.0, HSF1 inh 3.8, p-CIP stab down -11.4 and HSP90 refold inh 0.1.
COc1ccc(-c2c(-c3ccsc3)oc3ccc(N4CCOCC4)cc23)cc1 was read as HSF1 activator -6.6 and HSF1 inh -2.6.
Screening CCC(C)(C)NC(=O)C(c1cccc(OC)c1OC)N(C(=O)CCC(=O)Nc1cc(C)on1)c1ccc2c(c1)OCCO2 (configuration not stated) returned HSF1 activator -18.0, NALP1 inh 15.1, HSF1 inh -5.8, p-CIP stab down -2.9 and HSP90 refold inh 9.6.
O=C(CC(Nc1ccc(F)cc1)C(=O)OCC(=O)c1cccs1)c1ccccc1 (configuration not stated) was read as HSF1 activator 88.6*, Hsp70 act -0.2, NALP1 inh 25.7, HSF1 inh 54.9, p-CIP stab down -9.1 and HSP90 refold inh 1.6.
